Reference: PubChem BioAssay (NCI)
This is part of a sample that, as a whole, favours compounds with a hit. Of some 83,000 tested, about 20% had one in any assay.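 Activity criterion: percent growth below 10, measured after cells in 96-well plates were exposed to a single compound concentration for 48 hours.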 Values without a mark were called inactive. The source made the active and inactive calls.

What was measured:
Test in all cases: NCI-60 one-dose screen, 48 h (100 = growth as untreated, 0 = no growth, -100 = all killed)
NCI-H23 lung = settings: 10 µM unless noted
NCI-H322M lung = settings: 10 µM unless noted
HOP-62 NSCLC = settings: 10 µM unless noted
NCI-H460 lung = settings: 10 µM unless noted
HOP-92 NSCLC = settings: 10 µM unless noted
NCI-H522 lung = settings: 10 µM
786-0 renal = settings: 10 µM unless noted
COLO 205 colon = settings: 10 µM unless noted
DU-145 prostate = settings: 10 µM unless noted
MALME-3M melanoma = settings: 10 µM unless noted
MDA-MB-231 breast = settings: 10 µM unless noted
RXF 393 renal = settings: 10 µM unless noted
SF-268 CNS = settings: 10 µM unless noted
SF-295 CNS = settings: 10 µM unless noted
SF-539 CNS = settings: 10 µM unless noted
A549/ATCC NSCLC = settings: 10 µM unless noted
K-562 leukemia = settings: 10 µM unless noted
UACC-257 melanoma = settings: 10 µM unless noted
M14 melanoma = settings: 10 µM unless noted

SMILES	growth (NCI-H23 lung)	growth (NCI-H322M lung)	growth (HOP-62 NSCLC)	growth (NCI-H460 lung)	growth (HOP-92 NSCLC)	growth (NCI-H522 lung)	growth (786-0 renal)	growth (COLO 205 colon)	growth (DU-145 prostate)	growth (MALME-3M melanoma)	growth (MDA-MB-231 breast)	growth (RXF 393 renal)	growth (SF-268 CNS)	growth (SF-295 CNS)	growth (SF-539 CNS)	growth (A549/ATCC NSCLC)	growth (K-562 leukemia)	growth (UACC-257 melanoma)	growth (M14 melanoma)
O=C(N/N=C/c1cccc([N+](=O)[O-])c1)c1ccc(Br)o1	102%	105%	106%	114%	85.7%	85.7%	92.5%	97.9%	103%	115%	115%	104%	104%	111%	98.4%				
CC1CN(C2CCCCC2)C(=O)NC1=O (stereo not drawn)	114%	80.5%	108%	114%	92%		110%	101%	113%	108%	104%	110%	105%	108%	106%	104%	103%	109%	99.3%
COc1cc(/C=C/c2cc(/C=C/c3ccc(O)c(OC)c3)n(C(=O)Cc3ccccc3)n2)ccc1O	1.94% (active)	9.62% (active)	2.82% (active)	4.69% (active)	-0.112% (active)		10.2%	-64.3% (active)	17.3%	-0.485% (active)	15.2%	-42.6% (active)	9.64% (active)	8.28% (active)	-23.1% (active)	4.22% (active)	1.69% (active)	-5.67% (active)	0.243% (active)
OCCCc1n(Cc2ccc3ccccc3c2)c2ccccc2[n+]1Cc1ccc2ccccc2c1	19%	49.9%	37.5%	18.4%	-24.3% (active)		36%	-58.9% (active)	48.1%	-11.2% (active)	-17.7% (active)	14.6%	22.5%	32.8%	18.1%	68.4%	9.14% (active)	-14.1% (active)	3% (active)
COc1ccc(-c2cc(-c3nnc(SCC(=O)Nc4ccc(C(C)=O)cc4)n3-c3ccccc3)c3ccccc3n2)cc1OC	96.2%		84%	103%	104%		97.1%	98.8%	110%	97.2%	105%	115%	89.9%	98.7%	97.4%	94.9%	110%	87.1%	93.7%
NS(=O)(=O)c1ccc(-n2ncc3c(SCc4ccccc4)ncnc32)cc1	100%	87.7%	66.9%	105%	43%		85.1%	110%	78.1%	82.8%	91.4%		96.2%	64.7%	91.6%	80.8%	74.8%	56.6%	67%
C[C@H]1O[C@@H](O[C@H]2[C@@H](O)C[C@H](O[C@H]3[C@@H](O)C[C@H](O[C@H]4CC[C@]5(C)C6C[C@@H](O)[C@]7(C)[C@@H](C8=CC(=O)OC8)CC[C@]7(O)C6CC[C@@H]5C4)O[C@@H]3C)O[C@@H]2C)C[C@H](O)[C@@H]1O (stereo partly drawn)	-54.9% (active)	-75.3% (active)	-100% (active)	-95.1% (active)	-26% (active)	-83.9% (active)	-91.7% (active)	-85.9% (active)	-100% (active)	-57.2% (active)	-83.6% (active)	-22.4% (active)	-100% (active)	-99.9% (active)	-96.2% (active)		-24.2% (active)	-100% (active)	-81.6% (active)
O=c1sc2ncnc3ncn1c32	66.1%		41.8%	85.7%	50%		34.6%	83.5%	33.6%	73.6%	43.7%		82%	38.4%	45.8%	104%	15.2%	88.1%	14.5%
C/C(=C\CCc1ccoc1)CC/C=C(\C)CCCNc1ccc(F)cc1	100%	85.4%	93.6%	92.7%			95.1%	98.1%	101%	88.2%	72.9%	101%	90.1%	102%	89.6%	80.4%	68.6%	99.7%	103%
c1ccc(Nc2ccc(Nc3nc(-c4ccccc4)nc4ccccc34)cc2)cc1	86.9%	90.5%	79.8%	83.4%	134%		65.7%	78.5%	75.1%	109%	63%	83%	93.6%	55.9%	86.2%	63.2%	6.16% (active)	100%	76%
Cc1[nH]c(=O)[nH]c(=O)c1CCSSCCc1c(C)[nH]c(=O)[nH]c1=O	107%	89.9%	97.2%	108%	116%		103%	107%	113%	115%	119%	111%	113%	98.4%	110%	103%	95.8%		95.1%
CCCCNCCCN(CCCC)CCCNCCCC	104%	99.5%	94.9%	101%	41.5%		103%	100%	114%	104%	90.1%	96.6%	110%	94.4%	103%	95.4%	102%		94.2%
CCSc1nc(-c2ccc(F)cc2)c(C#N)c(=O)[nH]1	95.2%	101%	110%	108%	131%	96.8%	108%	126%	122%	85.1%	114%	104%	116%	103%	108%		124%	102%	110%
CCCCc1ccc(C(N)=O)nc1	102%	103%		108%	62.5%	85.3%	92.6%	118%	102%	108%	102%	103%	101%	109%	105%		109%	97.8%	100%
COc1ccc2c(c1)CC[C@@H]1[C@@H]2CC[C@]2(C)[C@@H](O)C(=O)C[C@@H]12	102%	91.3%	103%	102%			106%	102%	104%	148%	109%	134%	97.1%	109%	100%	99.6%	94.2%	106%	110%
Cc1ccc(C(=O)Cc2ccccc2)c(O)c1	101%	77.6%	104%	111%	87.3%		112%	109%	101%	115%	103%	115%	97.6%	107%	102%	102%	98.8%	108%	110%

SMILES	growth (NCI-H23 lung)	growth (NCI-H322M lung)	growth (HOP-62 NSCLC)	growth (NCI-H460 lung)	growth (HOP-92 NSCLC)	growth (NCI-H522 lung)	growth (786-0 renal)	growth (COLO 205 colon)	growth (DU-145 prostate)	growth (MALME-3M melanoma)	growth (MDA-MB-231 breast)	growth (RXF 393 renal)	growth (SF-268 CNS)	growth (SF-295 CNS)	growth (SF-539 CNS)	growth (A549/ATCC NSCLC)	growth (K-562 leukemia)	growth (UACC-257 melanoma)	growth (M14 melanoma)
COc1ccc(-c2cc(-c3cccnc3)nc(S(=O)(=O)CC(=O)Nc3ccc(C)cc3)c2C#N)cc1OC	85%	91.7%	96.8%	101%	76%		87.9%	96.5%	95%	94.7%	77.6%	90.4%	83.5%	97.9%	95.1%	93.4%	102%	104%	111%
CN(C)CCCNc1nn2c(=O)c3ccccc3nc2c2ccccc12	54.1%	61.9%	47.5%	19.9%	23.3%		59%	37.1%	81.4%	66.4%	77.1%		61%	47.9%	41.2%	24%	41%		89.2%
O=C1/C(=C/c2ccccc2Cl)CCc2ccccc21	102%	101%	106%	104%			102%	115%	108%	104%	111%	107%	96.7%	65.3%	106%	83.5%	105%		104%
O=C(CSc1ncc(-c2ccccc2)n1-c1ccccc1)Nc1ccc(-c2nc3ccccc3s2)cc1	62.6%	90.1%	73.1%	36.3%	95.6%		69.8%	103%	68.4%	17%	95.4%	93.2%	54.3%	96.4%	59.8%	20.3%	70.7%	48.8%	72.8%
Nc1ccc2c(c1)C(=O)c1cc(Cl)c(Cl)cc1-2	88.8%	117%		105%			91.4%	83.5%	100%		79.1%	104%	93.4%	105%	87.4%	90.7%	87.5%	107%	104%
Clc1ccc2[nH]cc(-c3cncn3CCc3ccccc3)c2c1	45.6%	65.5%	50.8%	68.5%			62.9%	44.3%	80.9%	43.8%	65.9%	52.3%	46.3%	43.5%	69.7%	59.7%	26.9%	50.2%	68.6%
COc1ccc(/C=C2/SC(=Nc3c(C)nn(-c4ccccc4)c3N)NC2=O)cc1	38.3%	39.1%	53%	17.7%	53.7%		40.5%	43.7%	43.6%		66.3%	83.6%	58.8%	8.06% (active)	23.6%	32.4%	15.2%	59%	17.2%
O=C(Nc1cccc(-n2cc(-c3ccncc3)c(-c3cc(O)cc(Cl)c3)n2)c1)Nc1ccc(Cl)c(Cl)c1	-20.5% (active)	19.5%	-44.2% (active)	0.213% (active)	-30.5% (active)		-72.1% (active)	22.4%	-15.1% (active)	-35.1% (active)	-38.1% (active)	-70.3% (active)	16.2%	-50.5% (active)	-29% (active)	3.96% (active)	1.06% (active)	-70.7% (active)	
O=C(O)CNC(=O)C1(N2C(=O)c3ccccc3C2=O)CCCC1	101%	106%	110%	113%	124%		94.1%	112%	124%		101%	95.7%	116%	102%	118%	99%	96.2%	109%	
C(=C1c2ccccc2-c2ccccc21)c1ccccn1	79.9%	89.1%	71.7%	83.8%	73.4%		87.2%	84.9%	106%		62.2%	80.6%	82.7%	71.3%	72.2%	63.7%	19.6%	91.1%	33.4%
NS(=O)(=O)N(c1cc(C(F)(F)F)cc(C(F)(F)F)c1)C1CCN(Cc2ccc(C(F)(F)F)cc2)CC1	9.79% (active)	45.1%	30.2%	5.71% (active)	7.48% (active)	-23.3% (active)	42.3%	-59.8% (active)	8.8% (active)	71.2%	19.1%		38.5%	49.8%	0.806% (active)		21%		-0.587% (active)
CC[n+]1c(/C=C/c2ccc(N3CCCC3)cc2)cccc1/C=C/c1ccc(N2CCCC2)cc1	-67.9% (active)	-86.7% (active)	-54.4% (active)	-84.3% (active)	-73.3% (active)	-83.2% (active)	-82.3% (active)	-83.1% (active)	-97.4% (active)	-82.2% (active)	-80.6% (active)	-93.7% (active)	-90.3% (active)	-76.9% (active)	-87.2% (active)		8.88% (active)	-92.5% (active)	-65.3% (active)
COc1cc(C(=O)c2cc3c(cc2C)OCO3)cc(OC)c1OC	28%	36%	40.8%	8.71% (active)	37.4%		51.3%	-49.9% (active)	21.5%	50.4%	23.3%	42.9%	43.1%	-50.4% (active)	6.27% (active)	17.8%	13.7%		22.5%
Nc1ccccc1-c1ccn[nH]1	110%	93.8%	87.4%	104%	91.4%		98.9%	86.6%	101%		101%	111%	88.8%	101%	97.9%	89.6%	78.5%	103%	94.2%
CN1CCN(c2nc3scc(-c4ccccc4)c3c(=O)[nH]2)CC1	100%	90.3%		108%	98.5%		98.3%	99%	103%	86.4%	92%	96.5%	96.7%	96.6%	93.7%	99%	95.9%	108%	97.6%
O=C(N/N=C/c1ccc(Cl)cc1Cl)c1ccccc1Nc1cccc(C(F)(F)F)c1	70.5%	86.2%	57.9%	104%	-0.368% (active)	67%	74.9%	109%		92.5%	48.9%		112%	24.4%	-93% (active)		35.3%	83.6%	
